TMEM16A act = activators or potentiators of mouse TMEM16A chloride channel; HEK293 TMEM16A/YFP-H148Q/I152L, iodide quench fluorescence; hits give low values; 0.3% of 340,000 active; B-score at 10 µM; AID 623877;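 active = fluorescence-ratio B-score plate-corrected deviation score at least 3 library SD below zero, with starting fluorescence score within 5 deviations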;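 note: channel opened by trigger with iodide after compound preincubation; score built on the fluorescence ratio of max minus min over baseline; more negative score means more quench and so TMEM16A activation or potentiation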
CHT block = inhibits the human high affinity choline transporter; 0.86% of 310,000 active; Q9GZV3; B-score at 10 µM; CHT-expressing cells, membrane potential dye, choline response; hits give low values;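 active = B-score over 3 SD under the library average, and starting fluorescence ratio not unusually high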;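 note: choline stimulus applied at its EC90 after an EC20 pre-addition; B-score computed on integrated fluorescence ratio after choline addition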
Target sequence (Q9GZV3 whole entry, looked up): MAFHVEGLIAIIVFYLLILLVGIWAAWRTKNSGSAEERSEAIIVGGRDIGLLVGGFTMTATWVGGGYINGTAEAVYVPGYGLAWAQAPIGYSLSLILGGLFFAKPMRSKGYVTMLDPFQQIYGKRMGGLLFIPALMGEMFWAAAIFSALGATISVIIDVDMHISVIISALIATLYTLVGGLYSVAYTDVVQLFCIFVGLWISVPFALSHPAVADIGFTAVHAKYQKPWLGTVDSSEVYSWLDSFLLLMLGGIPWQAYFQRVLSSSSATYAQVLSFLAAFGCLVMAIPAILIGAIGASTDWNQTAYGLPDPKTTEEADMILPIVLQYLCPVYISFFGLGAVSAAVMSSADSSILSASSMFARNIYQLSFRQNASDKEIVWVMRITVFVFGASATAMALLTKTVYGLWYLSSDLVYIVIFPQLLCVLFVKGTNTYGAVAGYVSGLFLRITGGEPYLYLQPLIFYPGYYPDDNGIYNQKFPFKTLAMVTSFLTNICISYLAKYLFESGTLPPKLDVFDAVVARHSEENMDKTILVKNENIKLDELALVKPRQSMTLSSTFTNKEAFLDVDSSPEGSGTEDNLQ
TMEM16A inh = mouse TMEM16A channel inhibition, primary screen | Q8BHY3 | HEK293 TMEM16A/YFP iodide influx fluorescence, ionomycin | normalized B-score (activity score, 25-100; higher = stronger inhibition) at 10 µM | 1.2% of 310,000 active;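 active = ratio plate-corrected score three or more library SD toward inhibition, starting fluorescence score within five deviations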;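 note: score derived from kinetic fluorescence span divided by baseline fluorescence per well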
CHT PAM = allosterically activates the human high affinity choline transporter. Q9GZV3. CHT-expressing cells, membrane potential dye, choline EC20; hits give high values; LV-AA mutant CHT in HEK293 cells. B-score at 10 µM. 0.49% of 310,000 active;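 active = initial fluorescence not abnormally high and integrated response B-score, plate-corrected, over 3 SD above library mean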
CHT act confirm = confirmation of human choline transporter (CHT) activators; shares compounds with CHT PAM; CHT-expressing cells, membrane potential dye fluorescence (FDSS); % of choline EC20–EC90 response window; HEK293 expressing CHT LV-AA mutant; choline added at its EC20; activation, % at 10 µM; 91% of 2,500 active; AID 504833;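 active = primary screen active, with duplicate mean activation above negative control mean plus 3 SD, cut at about 11% in these data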
HEK293 MP dye = counter-screen for CHT activators: effect in parental HEK293 cells | 62% of 2,500 active | AID 623908 | membrane potential dye fluorescence (FDSS); measured after EC20 choline addition | shares compounds with CHT PAM | ratio readout change at 10 µM, hits read low;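 active = duplicate-averaged ratio beyond 3 SD from buffer wells, up or down, though filed actives are nearly all decreases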
The depositor's hits bear a star. In the library only some 2.3% were active in any assay of this set; here they are far more common.

For Cc1cc(C)c2c(CN3CCN(C)CC3)cc(=O)oc2c1 the results were TMEM16A act inactive, CHT block inactive, TMEM16A inh inactive, CHT PAM inactive, CHT act confirm 45.5* and HEK293 MP dye -41.5*.
For Cc1ccccc1N=Nc1c(O)n(C)c2ccccc12 the results were TMEM16A act inactive, CHT block inactive, TMEM16A inh inactive and CHT PAM inactive.
For Cc1nc2ccccn2c1C(=O)N/N=C/c1cc(C)n(-c2ccc(Br)cc2)c1C the results were TMEM16A act inactive, CHT block inactive, TMEM16A inh inactive, CHT PAM inactive, CHT act confirm 17.9* and HEK293 MP dye inactive.
Screening Cc1ccc(C)c(C(=O)C(C)Sc2nc3nn(-c4ccccc4)c(=O)c-3c3n2CCCCC3)c1 (stereo unspecified) returned TMEM16A act inactive, CHT block inactive, TMEM16A inh inactive and CHT PAM inactive.
Screening CCCC[n+]1c(-c2ccc(Cl)cc2Cl)csc1Nc1ccccc1 returned TMEM16A act inactive, CHT block inactive, TMEM16A inh inactive and CHT PAM inactive.
`Cc1ccc(S(=O)(=O)N2CCCC2C(=O)N2CCCCCC2)cc1` (stereo unspecified) gave TMEM16A act inactive, CHT block inactive, TMEM16A inh inactive and CHT PAM inactive.
`O=C(COC(=O)c1cc[n+]([O-])cc1)Nc1cc([N+](=O)[O-])ccc1Cl` gave TMEM16A act inactive, CHT block inactive, TMEM16A inh inactive, CHT PAM inactive, CHT act confirm 39.6* and HEK293 MP dye -50.3*.
`COc1cc(N)c2ncccc2c1Cl` gave TMEM16A act inactive.
For Cc1cc(C)n2nc(C(=O)N/N=C/c3ccc(O)cc3)nc2n1 the results were TMEM16A act inactive, CHT block inactive, TMEM16A inh inactive, CHT PAM 6.53*, CHT act confirm 30.2* and HEK293 MP dye -24.2*.
`COc1ccc(-c2csc3nc(C)nc(N4CCCCC4)c23)cc1OC` gave TMEM16A act inactive, CHT block inactive, TMEM16A inh inactive, CHT PAM inactive, CHT act confirm 26.7* and HEK293 MP dye inactive.
Screening CCOC(=O)c1sc2ncnc(N3CCN(C)CC3)c2c1C returned TMEM16A act inactive, CHT block inactive, TMEM16A inh inactive, CHT PAM inactive, CHT act confirm 29.8* and HEK293 MP dye -40.7*.
For O=C(c1nn(Cc2ccccc2)c(=O)c2ccccc12)N1CCN(c2ccccn2)CC1 the results were TMEM16A act inactive, CHT block inactive, TMEM16A inh inactive, CHT PAM 7.56*, CHT act confirm 25.6* and HEK293 MP dye inactive.
COc1ccc(C(=O)c2c(N)sc3c2CCN(C)C3)cc1 was read as TMEM16A act inactive, CHT block inactive, TMEM16A inh inactive, CHT PAM 8.3*, CHT act confirm 40.9* and HEK293 MP dye -53.2*.
For COc1cc(OC)c2ccc(=O)oc2c1C(CC(=O)N1CCN(c2ccccc2)CC1)c1ccc2c(c1)OCO2 (stereo unspecified) the results were TMEM16A act inactive, CHT block inactive, TMEM16A inh inactive, CHT PAM inactive, CHT act confirm 32.8* and HEK293 MP dye inactive.
Screening CSc1ccccc1NC(=O)CN(C)Cc1ccc(Br)cc1 returned TMEM16A act inactive, CHT block inactive, TMEM16A inh inactive and CHT PAM inactive.
Screening CCOC(=O)C(NC(=O)Nc1ccc(Cl)cn1)(Oc1ccc(F)cc1)C(F)(F)F (stereo unspecified) returned TMEM16A act inactive, CHT block inactive, TMEM16A inh inactive and CHT PAM inactive.
For C=C(C)CSc1nc2sc3c(c2c(=O)n1C1CCCCC1)CCN(C)C3 the results were TMEM16A act inactive, CHT block inactive, TMEM16A inh inactive, CHT PAM 6.79*, CHT act confirm 38.6* and HEK293 MP dye -47.6*.
`O=C(CCCc1nc(-c2ccc(Cl)cc2)no1)NC1CCCC1` gave TMEM16A act inactive, CHT block inactive, TMEM16A inh inactive and CHT PAM inactive.
CCc1nnc(NC(=O)c2nc(S(=O)(=O)Cc3ccccc3)ncc2Cl)s1 was read as TMEM16A act inactive, CHT block inactive, TMEM16A inh inactive and CHT PAM inactive.
For CC(=O)N1N=C(N)SC1(C)C the results were TMEM16A act inactive, CHT block inactive, TMEM16A inh inactive and CHT PAM inactive.
`COc1ccccc1NS(=O)(=O)c1cc([N+](=O)[O-])ccc1N/N=C/c1sc(N2CCOCC2)nc1-c1ccccc1` gave TMEM16A act inactive, CHT block inactive, TMEM16A inh inactive, CHT PAM inactive, CHT act confirm 23.3* and HEK293 MP dye inactive.
Screening CNC(=S)NNC(=O)c1sccc1OCc1ccc(Cl)cc1Cl returned TMEM16A act inactive, CHT block inactive, TMEM16A inh inactive and CHT PAM inactive.
`CCOc1cc(C2C(C(=O)OC)=CN(Cc3ccc(Cl)cc3)C=C2C(=O)OC)ccc1O` gave TMEM16A act inactive, CHT block inactive, TMEM16A inh inactive, CHT PAM inactive, CHT act confirm 20.4* and HEK293 MP dye inactive.
`COc1ccc(NC(=O)CN(C)C(=O)C23CC4CC(CC(C4)C2)C3)cc1` gave TMEM16A act inactive, CHT block inactive, TMEM16A inh inactive and CHT PAM inactive.
For Cc1nc2ccc(NS(=O)(=O)c3c(F)cc(F)cc3Br)cc2s1 the results were TMEM16A act inactive.
Screening O=C(Nc1ccccc1Cl)c1ccccc1Cl returned TMEM16A act inactive, CHT block inactive, TMEM16A inh inactive and CHT PAM inactive.
For COc1ccc(-c2nc(C#N)c(NCCCN3CCOCC3)o2)cc1 the results were TMEM16A act inactive, CHT block inactive, TMEM16A inh inactive, CHT PAM inactive, CHT act confirm 23.5* and HEK293 MP dye -21.4*.
`O=c1[nH]c(=S)[nH]c2nc(-c3ccccc3)cnc12` gave TMEM16A act inactive, CHT block inactive, TMEM16A inh inactive and CHT PAM inactive.
For CCCCN(CC)CCNC(=S)Nc1ccc2nc(N3CCN(C)CC3)cc(C)c2c1 the results were TMEM16A act inactive, CHT block inactive, TMEM16A inh inactive, CHT PAM inactive, CHT act confirm 34.8* and HEK293 MP dye inactive.

High-throughput results from PubChem BioAssay.
